In all, about 50,000 compounds went through this assay and about 800 (1.6%) showed an effect of 50% or more. The entries come from a sample that favours strong results as a whole.

The target in the experiment is Bcl-2-like protein 10 (Homo sapiens) (UniProt Q9HD36). The experiment can be described thus: Phenotype converters, Bcl-B/TR3 peptide binding displacement, primary biochemical FP (AID 1240).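 Also: 0% = Bcl-B with tracer peptide and DMSO and 100% = tracer peptide lacking Bcl-B.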 The note with it: GST-Bcl-B / FITC-TR3 peptide fluorescence polarization; stronger effect = higher value; compound at 3.75 mg/L. On the technique in general: In fluorescence polarisation assays a small probe gives low polarisation when free and higher when bound to something large.
Chain of Bcl-2-like protein 10 (Homo sapiens) (Q9HD36 whole entry, looked up): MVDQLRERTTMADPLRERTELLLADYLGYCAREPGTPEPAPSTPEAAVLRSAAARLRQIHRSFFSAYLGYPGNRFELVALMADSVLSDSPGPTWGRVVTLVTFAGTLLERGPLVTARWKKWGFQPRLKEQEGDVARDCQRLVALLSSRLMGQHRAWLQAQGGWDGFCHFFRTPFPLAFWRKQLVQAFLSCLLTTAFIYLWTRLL
Take `CCC1S/C(=N\N=C\c2cccc3ccccc23)NC1=O` (stereo not drawn): the displacement came to 127%.

In the case of `COc1cc(/C=C2\C(=O)NC(=O)N(c3ccc(C)cc3)C2=O)ccc1OCc1ccc([N+](=O)[O-])cc1`, the displacement is 70%.

In the case of `CC(C)(C)C(=O)Nc1cccc(C(=O)NCc2ccc(CNC(=O)c3cccc(NC(=O)C(C)(C)C)c3)cc2)c1`, the displacement was 9.9%.

With `COc1cc(/C=C2\SC(=S)NC2=O)ccc1Oc1ccc([N+](=O)[O-])cn1`, the displacement was determined as 20.6%.

With `COc1ccc(N2C(=O)NC(=O)/C(=C/c3ccc(-c4ccc(F)cc4)o3)C2=O)cc1`, the displacement was 100%.

`COc1ccc(Cl)cc1NC(=O)c1cccc(F)c1`: the displacement was -13.8%.

Regarding `O=c1oc2ccccc2cc1-c1nc2ccccc2s1`, the displacement is -1%.

As to `O=c1[nH]c2ccccc2nc1/C=C(\O)c1cccs1`, the displacement came out at 98.7%.

Take `COc1ccc(N2C(=O)NC(=O)/C(=C/c3cn(CCOc4ccccc4OC)c4ccccc34)C2=O)cc1`: the displacement was determined as 87.6%.

For the compound `Cc1cc([N+](=O)[O-])nn1C(=O)c1nn(C)cc1Br`, the displacement was determined as 0.4%.

`Cc1ccc(/C=N/N=C/c2ccc(C)cc2)cc1`: the displacement was determined as 2.2%.

`O=c1c2ccccc2nc(/C=C/c2ccc([N+](=O)[O-])cc2)n1Cc1ccccc1`: the displacement was found to be 118%.

As for `COC(=O)c1sc2nc(-c3ccccc3)nc(N3CCOCC3)c2c1C`, the displacement turned out to be 47.3%.

Consider `O=C(NN1C(=O)/C(=C\c2ccccn2)SC1=S)c1ccccc1`, for which the displacement was -15.1%.

As for `CCc1ccc(NC(=O)C2CC(=O)N=C(N)S2)cc1` (stereo not drawn), the displacement was found to be -2.4%.

Consider `C=CCN1C(=O)/C(=C/c2ccccc2OCc2ccccc2Cl)SC1=S`, for which the displacement is 11.6%.

With `Cc1cc(NS(=O)(=O)c2ccc(N/C=C/C(=O)c3cccs3)cc2)nc(C)n1`, the displacement was found to be 2.1%.

For `CN1C(=O)NC(=O)/C(=C/c2ccc(-c3ccc(Cl)c(Cl)c3)o2)C1=O`, the displacement worked out at -7.2%.

As for `O=[N+]([O-])c1ccccc1-c1ccc(/C=N/n2cnnc2)o1`, the displacement stood at 8.8%.

Take `Cc1ccc2c(c1)NC(c1ccc(F)cc1)C1=C(CC(C)(C)CC1=O)N2` (stereo not drawn): the displacement came out at 17.8%.

Consider `COc1ccc(/C=C(/C#N)C(=O)Nc2cccc(Br)c2)c(OC)c1`, for which the displacement came to -8.7%.

For the compound `COC(=O)CN1C(=O)/C(=C/c2ccc(OCc3ccc(Cl)cc3)c(OC)c2)SC1=S`, the displacement is 87.2%.

For the compound `COc1nccnc1NS(=O)(=O)c1ccc(NC(=S)NC(=O)c2ccc(F)c(F)c2)cc1`, the displacement is 6.6%.

Regarding `O=C1c2ccccc2C(=O)c2c1cc(NC1CCCCC1)c1nsnc21`, the displacement worked out at 15.8%.

Turning to `O=C1OC(c2cccc(Cl)c2)=N/C1=C\c1ccccc1[N+](=O)[O-]`, the displacement came out at 7%.

For the compound `C=CCc1ccccc1OCCn1cc(/C=C2/SC(=S)NC2=O)c2ccccc21`, the displacement is 5.8%.

With `COc1ccc(NC(=O)c2c(NC(=O)c3ccccc3)sc3c2CCCC3)cc1`, the displacement was 5.7%.

For the compound `Cc1ccc(NC(=O)/C(=C/c2ccccc2)c2ccccc2)cc1C`, the displacement stood at 12.1%.

(Values after PubChem BioAssay AID1240 (Sanford-Burnham Center for Chemical Genomics, 2008).)
